Only some compounds are listed: those with a hit (about 4.5% of all), similar ones and a draw of the others.
697 NFkB inh = inhibitors of the PMA/ionomycin-induced NF-kB reporter in 697 B cells. 697 B-cell NF-kB luciferase reporter, 16 h. inhibition, % at 4 µM. 330,000 tested, 0.33% active; in the data active = inhibition above about 35%
Jurkat NFkB inh = lowers PMA/ionomycin-induced NF-kB signal in Jurkat cells. PMA/ionomycin-induced NF-kB luciferase reporter, luminescence. inhibition, % at 4 µM. 330,000 tested, 0.53% active; in the data active = inhibition above about 50%
Mdm2 MdmX PPI = disrupts the human Mdm2-MdmX interaction | SaOS-2 split-luciferase Mdm2/MdmX complementation, luminescence | 330,000 tested, 3% active | inhibition, % at 8 µM;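 active = inhibition of at least 50% at 8 µM in the primary screen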
Target sequence (O15151 whole entry, looked up): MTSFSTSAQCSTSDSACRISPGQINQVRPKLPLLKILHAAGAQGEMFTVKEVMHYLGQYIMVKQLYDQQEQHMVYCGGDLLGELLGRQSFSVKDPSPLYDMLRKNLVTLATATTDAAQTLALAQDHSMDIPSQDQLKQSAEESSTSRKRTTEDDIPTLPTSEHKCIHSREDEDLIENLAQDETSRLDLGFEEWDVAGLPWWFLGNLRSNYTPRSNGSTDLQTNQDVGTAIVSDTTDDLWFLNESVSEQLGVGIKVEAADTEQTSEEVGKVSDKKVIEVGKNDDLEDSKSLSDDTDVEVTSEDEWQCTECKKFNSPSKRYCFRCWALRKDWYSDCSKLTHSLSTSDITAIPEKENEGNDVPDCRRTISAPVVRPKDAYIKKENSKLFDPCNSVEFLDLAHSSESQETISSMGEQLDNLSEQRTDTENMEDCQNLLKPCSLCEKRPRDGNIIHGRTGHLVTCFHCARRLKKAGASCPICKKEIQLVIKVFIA
Target sequence (Q00987 whole entry, looked up): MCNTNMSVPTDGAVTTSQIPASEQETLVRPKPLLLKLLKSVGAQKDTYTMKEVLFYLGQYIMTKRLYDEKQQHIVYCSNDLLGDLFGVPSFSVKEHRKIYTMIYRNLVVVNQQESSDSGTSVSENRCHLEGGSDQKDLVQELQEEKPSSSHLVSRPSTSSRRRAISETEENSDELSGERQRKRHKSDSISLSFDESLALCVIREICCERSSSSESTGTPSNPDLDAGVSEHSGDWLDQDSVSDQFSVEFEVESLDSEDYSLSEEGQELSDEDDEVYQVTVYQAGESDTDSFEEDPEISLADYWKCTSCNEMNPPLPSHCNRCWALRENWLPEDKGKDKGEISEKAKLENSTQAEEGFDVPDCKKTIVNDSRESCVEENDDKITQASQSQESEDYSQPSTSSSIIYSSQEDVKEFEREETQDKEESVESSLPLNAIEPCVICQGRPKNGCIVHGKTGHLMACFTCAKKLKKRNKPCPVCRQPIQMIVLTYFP
Gli-Sufu antag = blocks Gli-Sufu signaling in a luciferase reporter; inhibition, % at 5 µM; Sufu-KO-LIGHT fibroblasts, Gli luciferase reporter luminescence; 340,000 tested, 0.74% active;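 active = inhibition above about 55%, limit read from the data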;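 note: 0% = DMSO-treated cells and 100% = wells with medium but no cells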
CSC inhib = cancer stem cell inhibition; cancer stem cell-like cells viability, luminescence; inhibition, % at 7.5 µM; 300,000 tested, 1.1% active; AID 2717; in the data active = inhibition above about 75%; tested in HMLE shEcad cells
Beta cell apopt = blocks beta cell apoptosis; protection from apoptosis, % (concentration not given with the values); AID 435005; 300,000 tested, 0.8% active; INS-1E cytokine-induced death, ATP luminescence, 48 h; percent of positive-control rescue, neutral wells zero;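 active = Every replicate reaches about 75%, or at least half do and their mean reaches it too, limit read from the data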;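 note: 0% = cytokine-treated negative control wells and 100% = positive control rescue; higher means more ATP so stronger rescue from cytokine killing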
Jurkat NFkB conf = lowers PMA/ionomycin-induced NF-kB signal in Jurkat cells. shares compounds with Jurkat NFkB inh. Jurkat NF-kB luciferase, 16 h. 2,700 tested, 27% active. inhibition, % at 4 µM;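 active = inhibition reaching about 45% at 4 µM in either replicate, limit read from the data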;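 note: plate controls were PMA/ionomycin stimulated DMSO wells for no effect and unstimulated DMSO wells for full effect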
Numbers without * were called inactive; . = no result shown.

SMILES	697 NFkB inh	Jurkat NFkB inh	Mdm2 MdmX PPI	Gli-Sufu antag	CSC inhib	Beta cell apopt	Jurkat NFkB conf
CC1c2cc3c(cc2CCN1C(=O)c1cccc(F)c1)OCCCO3 (centres undefined)	-39	16	31	-4	33	-7	.
CC(C)[n+]1ccn(C2=C([O-])c3ccccc3C(=O)/C2=N\S(=O)(=O)c2ccccc2)c1	11	-10	32	-5	4	54	.
O=C(COc1ccc(Cl)cc1Br)OCC(=O)c1ccc[nH]1	-3	-2	8	7	-11	-1	.
CC(C)(C)c1cc(NC(=O)c2cccs2)no1	-189	-158	-105	-100	16	8	-81
COC(=O)c1cc(Cl)c(NC(=O)/C=C/c2ccc(OC)cc2)cc1OC	-43	51*	49	-5	18	8	20
CCN(CC)c1ccc(N=Nc2nn(C)c(C)c2[N+](=O)[O-])cc1	-189	-178	-190	-103	-1	9	-106
COc1ccc(-n2nnnc2/C=C\Nc2ccccc2C(=O)c2ccccc2)cc1	-27	53*	24	5	24	19	9
Cc1cc(NC(=O)COC(=O)c2ccc(S(=O)(=O)N3CCCc4ccccc43)cc2)no1	-26	51*	41	20	53	1	39
CCCCc1ccc(NC(=O)CSc2nc(=O)n(CCN(C)C)c3c2CCC3)cc1	-21	9	37	19	-9	.	.
CN1CCN(/N=C/c2ccc(N(C)c3ccccc3)cc2)CC1	-7	-32	5	3	46	-3	.
COc1cc(-c2csc(N3CCOCC3)n2)cc(OC)c1OC	19	4	15	12	5	-2	.
Cc1cc(C)n2nc(C(=O)Nc3ccc4c(c3)OCO4)cc2n1	-164	-188	-56	-71	-8	4	-80
COc1cc(C(=O)OCCc2cc3ccccc3c(=O)o2)cc(OC)c1OC	-73	58*	48	5	71	9	58*
Cc1nc(N2CCCCC2)c(C#N)c(C)c1[N+](=O)[O-]	-6	2	-14	8	-1	-2	.
CCCN=C1N(C)C[C@@H]2[C@@H]3C(=O)N(C)C(=O)[C@@H]3[C@](Cc3ccccc3)(C(=O)OC)N12	7	.	5	-1	.	.	.
CNCCCC1c2ccccc2C=Cc2ccccc21	-6	-9	39	10	2	-2	.
CCc1ccc(Nc2ncc3c(n2)CC(c2ccc(OC)cc2)CC3=O)cc1 (centres undefined)	-5	-7	22	-12	13	4	.
c1ccc(-c2csc(Nc3ncccn3)n2)cc1	-245	-212	-118	-95	.	-3	-105
COCC(=O)N1CCC(n2nccc2NC(=O)CCOc2ccccc2)CC1	0	-3	-10	-4	7	-3	.
COc1ccc(OC)c(C2=Nn3c(nnc3-c3cccc(OC(C)C)c3)SC2)c1	-21	-11	8	13	23	3	.
Cc1c(C(=O)Nc2ccccc2)c2ccc(C(F)(F)F)cc2n1O	9	11	-7	4	39	0	.
O=C(CCNC(=O)c1ccco1)Nc1ccc(Cl)cc1F	2	13	-18	-12	-11	-4	.
CC(Oc1ccc(Cl)cc1Cl)C(=O)Nc1ccncc1 (centres undefined)	-9	51*	27	4	27	0	36
O=C(COC(=O)c1nc(Cl)ccc1Cl)NCc1ccc(Cl)cc1	8	10	17	6	-11	-5	.
O=S(=O)(NCc1ccccc1)c1ccc(-c2cnc(C3CC3)o2)cc1	-23	34	26	8	51	8	.
SMILES	697 NFkB inh	Jurkat NFkB inh	Mdm2 MdmX PPI	Gli-Sufu antag	CSC inhib	Beta cell apopt	Jurkat NFkB conf
COc1ccc(N=C2C(=Nc3ccc(OC)cc3)N(c3ccc(N(C)C)cc3)C(=S)N2c2ccc(OC)cc2)cc1	30	70*	47	-15	67	-4	-41
COc1ccc(-c2ccc([C@H]3[C@@H]4C=CCC[C@@]4(C)C(=O)N3Cc3ccccc3)c(F)c2)cc1	15	7	45	19	54	85*	.
O=C(c1cc(-c2ccncc2)nc2ccccc12)N1CCN(c2ccccn2)CC1	-30	57*	37	-8	45	11	8
OCC[C@H]1C[C@@H](O)[C@H](O)[C@]2(OCc3ccccc32)O1	-3	6	-10	-3	-16	7	.
Cc1cccc(C)c1OCc1nc2ccccc2c(=O)n1/N=C/c1c[nH]c2ccccc12	-9	-23	23	.	23	10	.
Cc1ccsc1C(=O)NC(C)c1ccccc1 (centres undefined)	25	-7	18	20	-15	-7	.
Oc1ccc(Cl)c2cccnc12	.	.	.	-2	.	.	.
CCCN(CC(=O)Nc1ccccc1OC)C(=O)c1ccc(COc2ccccc2)o1	1	10	-15	1	-3	-1	.
CCOC(=O)c1nnc(-c2ccccc2)nc1Sc1c(Cl)cccc1Cl	-6	-7	34	0	-15	-25	.
CC(c1ccncc1)C(C)c1ccncc1 (centres undefined)	-8	-8	0	-11	-3	-1	.
COC(=O)c1ccc(-c2nc3cc(N)ccc3o2)cc1	29	-79	-96	4	24	-2	.
C=CCOc1ccc(/C=C2\SC(=S)N(NS(=O)(=O)c3ccccc3)C2=O)cc1	-4	-3	10	-10	10	-8	.
O=C1c2nccnc2C(=O)N1c1ccc(F)cc1	-24	3	-20	.	-3	0	.
CCCNc1ncnc2c1cnn2C1CCCCO1 (centres undefined)	.	.	.	2	.	.	.
CS(=O)(=O)N1CCC(C(=O)Nc2cccc(Cl)c2)CC1	8	2	14	-2	21	.	.
CC(Sc1nccn1C)C(=O)c1c(N)n(C)c(=O)n(C)c1=O (centres undefined)	-17	1	0	-6	-6	-12	.
Cc1ccc(NC(=O)CCn2c(=O)[nH]c3ccsc3c2=O)cc1F	-3	17	3	-12	-7	2	.
CCc1sc(C(=O)Nc2nccs2)cc1C	-51	-103	-135	-29	15	1	.
O=C(NCCOC(=O)c1ccccc1)c1ccccc1	5	-4	12	0	.	-6	.
CCOc1ccc(C2=Nn3c(nnc3-c3ccc(OC)cc3)SC2)cc1	.	.	.	13	49	17	.
C=CCOc1ccc2nc(NC(=O)OC)[nH]c2c1	-1	72*	26	0	51	.	31
CCOC(=O)c1c(C)[nH]c(C(C)=O)c1C	7	13	17	4	-13	-8	.
O=C(NCc1ccc(Cl)cc1)c1cc([N+](=O)[O-])ccc1Cl	15	60*	16	-11	-3	-6	12
COc1ccccc1NC(=O)c1ccccc1NS(=O)(=O)c1cccs1	4	8	28	17	-7	15	.
